Measured values: PubChem BioAssay AID1159580 (chemical genetic matrix, 2015)
Among all 5,500 compounds or so, about 2,000 (36%) were called active. Roughly 18% stayed inconclusive and do not appear here. No stated cut-off is given here; in the data, active means normalized growth mostly below about 0.91 (no sharp cut-off); inconclusive means no clear call, values can overlap the other calls; inactive means mostly above about 0.92. The list shows a part of the results.

Test: chemical genetic growth profiling, strain panel (AID 1159580);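 further: tested at 20 µM; growth read once vehicle control cultures reached saturation at 30 °C; 1 = growth at the plate median or of vehicle wells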
Conditions: S. cerevisiae deletion strains, growth OD

Measured: normalized growth

NCCS(=O)(=O)O
inactive: locus YAL021C, strain ccr4, stronger effect = lower value 0.965 | locus YAL026C, strain drs2, stronger effect = lower value 0.978 | locus YAL030W, strain snc1, stronger effect = lower value 0.981 | locus YAL040C, strain CLN3, stronger effect = lower value 1 | locus YBL061C, strain skt5, stronger effect = lower value 0.984 | locus YBR009C, strain hhf1, stronger effect = lower value 0.981 | locus YBR023C, strain chs3, stronger effect = lower value 0.982 | locus YBR171W, strain sec66, stronger effect = lower value 0.97 | locus YBR231C, strain swc5, stronger effect = lower value 0.983 | locus YBR279W, strain paf1, stronger effect = lower value 0.985 | locus YCL011C, strain gbp2, stronger effect = lower value 0.965 | locus YCL016C, strain dcc1, stronger effect = lower value 0.984 | locus YCL061C, strain MRC1 (second series), stronger effect = lower value 1 | locus YCL061C, strain MRC1, stronger effect = lower value 0.98 | locus YCL069W, strain vba3, stronger effect = lower value 0.976 | locus YCR088W, strain abp1, stronger effect = lower value 0.978 | locus YDL005C, strain med2, stronger effect = lower value 0.984 | locus YDL040C, strain nat1, stronger effect = lower value 0.986 | locus YDR001C, strain nth1, stronger effect = lower value 0.983 | locus YDR069C, strain doa4, stronger effect = lower value 0.98 | locus YDR137W, strain rgp1, stronger effect = lower value 0.971 | locus YDR150W, strain NUM1, stronger effect = lower value 1.01 | locus YDR159W, strain sac3, stronger effect = lower value 0.952 | locus YDR195W, strain ref2 0.924 | locus YDR297W, strain sur2, stronger effect = lower value 0.979 | locus YDR334W, strain swr1, stronger effect = lower value 0.948 | locus YDR335W, strain msn5, stronger effect = lower value 0.969 | locus YDR363W, strain ESC2, stronger effect = lower value 1 | locus YDR392W, strain spt3, stronger effect = lower value 0.977 | locus YEL003W, strain gim4, stronger effect = lower value 0.975 | locus YEL037C, strain rad23, stronger effect = lower value 0.975 | locus YEL061C, strain CIN8 (second series), stronger effect = lower value 0.97 | locus YER002W, strain NOP16, stronger effect = lower value 0.984 | locus YER015W, strain faa2, stronger effect = lower value 0.971 | locus YER016W, strain bim1, stronger effect = lower value 0.975 | locus YER111C, strain swi4, stronger effect = lower value 0.967 | locus YER155C, strain BEM2 (second series), stronger effect = lower value 0.978 | locus YFR010W, strain ubp6, stronger effect = lower value 0.959 | locus YGL167C, strain pmr1, stronger effect = lower value 0.977 | locus YGL173C, strain kem1, stronger effect = lower value 0.971 | locus YGL227W, strain vid30, stronger effect = lower value 0.984 | locus YGL240W, strain doc1, stronger effect = lower value 0.961 | locus YGL253W, strain hxk2, stronger effect = lower value 0.986 | locus YHR013C, strain ard1, stronger effect = lower value 0.968 | locus YHR027C, strain rpn1, stronger effect = lower value 0.967 | locus YHR030C, strain SLT2, stronger effect = lower value 0.943 | locus YHR079C, strain IRE1, stronger effect = lower value 0.966 | locus YHR142W, strain chs7, stronger effect = lower value 0.964 | locus YJL092W, strain hpr5, stronger effect = lower value 0.963 | locus YJL095W, strain BCK1 (second series), stronger effect = lower value 0.972 | locus YJL095W, strain BCK1, stronger effect = lower value 0.998 | locus YJL115W, strain asf1, stronger effect = lower value 0.958 | locus YJL129C, strain trk1, stronger effect = lower value 0.961 | locus YJL154C, strain vps35, stronger effect = lower value 0.974 | locus YJL164C, strain tpk1, stronger effect = lower value 0.986 | locus YJL166W, strain qcr8, stronger effect = lower value 0.986 | locus YJL187C, strain SWE1, stronger effect = lower value 0.982 | locus YJR066W, strain TOR1, stronger effect = lower value 0.92 | locus YJR075W, strain HOC1, stronger effect = lower value 0.999 | locus YKL160W, strain elf1, stronger effect = lower value 0.983 | locus YKR026C, strain gcn3, stronger effect = lower value 0.967 | locus YKR091W, strain srl3, stronger effect = lower value 0.979 | locus YLL001W, strain dnm1, stronger effect = lower value 0.97 | locus YLL026W, stronger effect = lower value 0.982 | locus YLL041C, strain sdh2, stronger effect = lower value 0.971 | locus YLR027C, strain aat2, stronger effect = lower value 0.981 | locus YLR113W, strain HOG1, stronger effect = lower value 1.02 | locus YLR221C, strain rsa3, stronger effect = lower value 0.982 | locus YLR258W, strain gsy2, stronger effect = lower value 0.987 | locus YLR262C, strain YPT6 (second series), stronger effect = lower value 0.99 | locus YLR320W, strain mms22, stronger effect = lower value 0.972 | locus YLR342W, strain FKS1, stronger effect = lower value 0.985 | locus YLR357W, strain rsc2, stronger effect = lower value 0.972 | locus YLR370C, strain arc18, stronger effect = lower value 0.981 | locus YLR384C, strain iki3, stronger effect = lower value 0.977 | locus YML120C, strain ndi1, stronger effect = lower value 0.963 | locus YMR058W, strain fet3, stronger effect = lower value 0.97 | locus YMR125W, strain sto1, stronger effect = lower value 0.954 | locus YMR129W, stronger effect = lower value 0.978 | locus YMR205C, strain PFK2, stronger effect = lower value 1 | locus YMR231W, strain pep5, stronger effect = lower value 0.985 | locus YMR307W, strain GAS1, stronger effect = lower value 1 | locus YNL071W, strain lat1, stronger effect = lower value 0.981 | locus YNL128W, strain TEP1, stronger effect = lower value 1 | locus YNL153C, strain GIM3, stronger effect = lower value 1.04 | locus YNL175C, strain NOP13, stronger effect = lower value 1.01 | locus YNL183C, strain NPR1, stronger effect = lower value 0.939 | locus YNL197C, strain WHI3, stronger effect = lower value 0.993 | locus YNL209W, strain ssb2, stronger effect = lower value 0.973 | locus YNL224C, strain SQS1, stronger effect = lower value 1 | locus YNL248C, strain rpa49, stronger effect = lower value 0.944 | locus YNL322C, strain KRE1 (second series), stronger effect = lower value 0.971 | locus YNR049C, strain mso1, stronger effect = lower value 0.975 | locus YOR001W, strain rrp6, stronger effect = lower value 0.957 | locus YOR070C, strain gyp1, stronger effect = lower value 0.992 | locus YOR080W, strain dia2, stronger effect = lower value 0.978 | locus YOR083W, strain WHI5 (second series), stronger effect = lower value 1.03 | locus YOR083W, strain WHI5, stronger effect = lower value 0.976 | locus YOR106W, strain vam3, stronger effect = lower value 0.97 | locus YOR231W, strain MKK1, stronger effect = lower value 0.954 | locus YOR265W, strain rbl2, stronger effect = lower value 0.976 | locus YOR270C, strain vph1, stronger effect = lower value 0.949 | locus YOR290C, strain snf2, stronger effect = lower value 0.999 | locus YPL051W, strain arl3, stronger effect = lower value 0.99 | locus YPL055C, strain LGE1, stronger effect = lower value 1 | locus YPL078C, strain atp4, stronger effect = lower value 0.966 | locus YPL106C, strain sse1, stronger effect = lower value 0.947 | locus YPL240C, strain hsp82, stronger effect = lower value 0.994 | locus YPL241C, strain CIN2, stronger effect = lower value 1 | locus YPL256C, strain CLN2, stronger effect = lower value 0.957
